Data reported in PubChem BioAssay AID2283162 (EPA ToxCast).
Records with an inconclusive call do not appear. Calls of active or inactive are those of the source. How the source made its calls: active means hit-call score of the fitted dose curve at least 0.9, where 1 is the maximum; inconclusive means response in the unintended direction; inactive means score below 0.9.

Target: human Insulin-like Growth Factor 1 Receptor (IGF1R), IGF1R (gene 3480) (UniProt P08069)
Assay: NVS_ENZ_hIGF1R: NovaScreen (NVS) Enzymatic Assay for human Insulin-like Growth Factor 1 Receptor (IGF1R)
Description: NVS_ENZ_hIGF1R is a biochemical, single-readout assay that uses extracted gene-proteins in a cell-free assay. Measurements were taken 1 hour after chemical dosing in a 384-well plate.NVS_ENZ_hIGF1R is one of one assay component(s) measured or calculated from the NVS_ENZ_hIGF1R assay. It is designed to make measurements of enzyme activity, a form of enzyme reporter, as detected with fluorescence intensity signals by Fluorescence and electrophoretic mobility shift technology.Data from the assay component NVS_ENZ_hIGF1R was analyzed into 1 assay endpoint. This assay endpoint, NVS_ENZ_hIGF1R, was analyzed in the positive analysis fitting direction relative to DMSO as the negative control and baseline of activity. Using a type of enzyme reporter, loss-of-signal activity can be used to understand changes in the enzymatic activity as they relate to the gene IGF1R. Furthermore, this assay endpoint can be referred to as a primary readout, because this assay has produced multiple assay endpoints where this one serves a enzymatic activity function. To generalize the intended target to other relatable targets, this assay endpoint is annotated to the kinase intended target family, where the subfamily is receptor tyrosine kinase.
Binding assays used specific radioligands (tritiated, iodinated) with non-radioactive competitive displacement ligands in agonist or antagonist protocols (as indicated) and various reference compounds and inhibitors to titrate specific binding to receptors and transporters. Most enzyme assays (CYPs, kinases, phosphatases, proteases, HDACs) used recombinant protein and specific substrates (fluorescence mostly, some colorimetric and radioactive) and inhibitors, followed by a biochemical separation of substrate and product. All assays for the biochemical HTS were initially run in duplicate at a single concentration (10 uM for CYP450 assays and 25 uM for all others). Assay-chemical combinations meeting a pre-defined threshold (e.g., 30% inhibition and other criteria defined below) were then run in singleton concentration-response format with maximum concentration of 20 uM for CYPs and 50 uM for all others. Each assay was run with positive and negative controls, and concurrent controls on every plate. The follow-up (secondary) screen tested active chemical-pairs in concentration series, as well as a few additional assays not tested in the primary screen, some selected negative inactives, and several cases re-run in the concentration series for confirmatory purposes.

Sequence of human Insulin-like Growth Factor 1 Receptor (IGF1R), IGF1R (gene 3480) (P08069 whole entry, looked up): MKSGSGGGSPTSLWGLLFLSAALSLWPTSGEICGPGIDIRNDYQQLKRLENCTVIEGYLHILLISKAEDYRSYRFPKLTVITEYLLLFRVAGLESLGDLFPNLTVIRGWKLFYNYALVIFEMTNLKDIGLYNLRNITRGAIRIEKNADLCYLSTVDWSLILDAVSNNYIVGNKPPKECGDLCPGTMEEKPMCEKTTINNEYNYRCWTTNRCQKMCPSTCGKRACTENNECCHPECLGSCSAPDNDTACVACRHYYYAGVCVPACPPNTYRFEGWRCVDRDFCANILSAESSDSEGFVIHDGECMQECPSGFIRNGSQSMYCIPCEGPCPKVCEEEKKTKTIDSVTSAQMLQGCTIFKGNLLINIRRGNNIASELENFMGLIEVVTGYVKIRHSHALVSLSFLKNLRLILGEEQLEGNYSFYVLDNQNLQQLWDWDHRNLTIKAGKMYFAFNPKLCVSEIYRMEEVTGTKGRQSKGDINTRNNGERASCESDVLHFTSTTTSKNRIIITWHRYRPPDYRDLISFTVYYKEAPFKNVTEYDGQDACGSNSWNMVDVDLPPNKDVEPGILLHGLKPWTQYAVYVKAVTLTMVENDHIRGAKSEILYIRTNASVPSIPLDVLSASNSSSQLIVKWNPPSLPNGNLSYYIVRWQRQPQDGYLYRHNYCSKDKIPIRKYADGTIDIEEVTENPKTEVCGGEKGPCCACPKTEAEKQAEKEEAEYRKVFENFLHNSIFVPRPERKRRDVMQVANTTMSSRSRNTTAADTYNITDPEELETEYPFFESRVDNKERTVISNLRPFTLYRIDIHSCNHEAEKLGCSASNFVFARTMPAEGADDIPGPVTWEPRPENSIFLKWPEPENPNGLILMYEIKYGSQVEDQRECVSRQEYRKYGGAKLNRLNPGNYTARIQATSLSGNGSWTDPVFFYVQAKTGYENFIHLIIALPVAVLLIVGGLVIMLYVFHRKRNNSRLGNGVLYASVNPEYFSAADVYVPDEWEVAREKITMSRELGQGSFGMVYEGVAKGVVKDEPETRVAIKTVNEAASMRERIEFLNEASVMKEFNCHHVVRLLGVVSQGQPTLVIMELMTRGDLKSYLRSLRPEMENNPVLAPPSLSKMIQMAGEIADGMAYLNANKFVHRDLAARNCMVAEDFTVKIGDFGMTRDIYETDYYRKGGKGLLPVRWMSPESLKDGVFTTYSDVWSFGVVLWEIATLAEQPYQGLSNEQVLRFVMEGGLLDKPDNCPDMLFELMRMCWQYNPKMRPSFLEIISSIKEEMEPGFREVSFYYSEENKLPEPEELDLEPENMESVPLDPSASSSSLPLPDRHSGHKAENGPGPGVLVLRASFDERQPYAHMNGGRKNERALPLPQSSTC

SMILES	outcome	AC50
Clc1cccc(Cl)c1	inactive	–
CC(C)(C)c1cc(O)ccc1O	inactive	–
CC(C)C(=O)OCC(C)(C)C(OC(=O)C(C)C)C(C)C (stereo unspecified)	inactive	–
O=C(N[C@H]1CN2CCC1CC2)c1ccc2c(c1)OCCO2	inactive	–
CN(C)[C@@H]1C(=O)C(C(N)=O)=C(O)[C@@]2(O)C(=O)C3=C(O)c4c(O)cccc4[C@@](C)(O)[C@H]3[C@H](O)[C@@H]12	–	39.4 µM (active)
CCC1(c2ccccc2)C(=O)N=C(O)NC1=O (stereo unspecified)	inactive	–
